From PubChem BioAssay (NCI) come the findings set out here.

Holding throughout (assay): NCI-60 one-dose screen, 48 h (100 = growth as untreated, 0 = no growth, -100 = all killed)
What all share (conditions): 10 µM unless noted

Assay [1] has as its system SR leukemia.
The subject of assay [2] is RPMI-8226 leukemia.
Assay [3] deals with OVCAR-8 ovarian.
The subject of assay [4] is OVCAR-5 ovarian.
The test system of assay [5] is OVCAR-4 ovarian.
The subject of assay [6] is SK-OV-3 ovarian.
The test system of assay [7] is IGROV1 ovarian.
Assay [8] has as its system OVCAR-3 ovarian.
The test system of assay [9] is NCI/ADR-RES ovarian.
The subject of assay [10] is T-47D breast.
Assay [11] relates to BT-549 breast.
Assay [12] has as its system MDA-MB-435 melanoma.
For assay [13], the system named is MCF7 breast.
Assay [14] relates to HCT-116 colon.
Assay [15] deals with HCC-2998 colon.
Assay [16] deals with KM12 colon.
Assay [17] deals with MDA-MB-468 breast.

Each structure is given as a SMILES string. This is part of a sample that, as a whole, favours compounds with a hit. Of some 83,000 tested, about 20% had one in any assay.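 For each line, cells grew in 96-well plates with the test compound present at a single concentration for 48 hours.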 Values without a mark were called inactive. Active and inactive are the calls of the source. Rule for the calls: active = growth percent below 10; inactive = the rest.

As to `N#Cc1c(-c2ccc(Br)cc2)nc2n[nH]c(-c3ccc(Br)cc3)c2c1-c1ccc(C(F)(F)F)cc1`, the growth was -11.6% (active) in assay [1]; 0.725% (active) in assay [2]; 40.4% in assay [3]; 47.7% in assay [4]; 11.8% in [5]; 21.8% in [6]. The growth in assay [7] was 6.15% (active); in assay [8], 10.7%; in assay [9] it was 23.7%; in assay [10] it was 3.49% (active); in [11], 11.3%; in assay [12], 3.09% (active). Also, the growth was 5.3% (active) in assay [13]; 6.76% (active) in [14]; 21.8% in [15]; 10.9% in [16]; -4.16% (active) in assay [17].
For `CSc1ccc(NC(=O)c2ccc3nn(/C(C#N)=C/c4ccccn4)nc3c2)cc1`, the growth in assay [1] is -6.88% (active); in assay [2], -35.4% (active); in assay [3], -44.2% (active); in [4], -87.6% (active); in assay [5] it was -57.2% (active); in [6] it was -2.79% (active). The growth is -87.4% (active) in assay [7]; -85% (active) in assay [8]; -35.7% (active) in assay [9]; -39.9% (active) in assay [10]; -97.9% (active) in assay [11]; -70.8% (active) in assay [12]. Also, the growth is -78.6% (active) in [13]; -73.9% (active) in assay [14]; -100% (active) in [15]; -68% (active) in assay [16]; -94% (active) in [17].
Regarding `CCOc1ccc(-c2c(C#N)c(-c3ccc(Cl)cc3)nc3n[nH]c(-c4ccc(Cl)cc4)c23)cc1OC`, the growth is 18.8% in assay [1]; 17.3% in assay [2]; 79.3% in [3]; 72.2% in assay [4]; 51.2% in assay [5]; 63.4% in [6]. Besides, the growth was 62.9% in assay [7]; 67.5% in assay [8]; 62% in assay [9]; 25.1% in assay [10]; 67.6% in assay [11]; 56.8% in assay [12]. Besides, the growth in assay [13] was 26.2%; in assay [14] it was 31.4%; in assay [15], 53.4%; in [16], 30.2%; in assay [17], 50.5%.
`O=C(/C=C/c1cccc(OCc2ccc(F)cc2)c1)c1nc2ccccc2[nH]1`: the growth was -44% (active) in [1]; -50.4% (active) in assay [2]; 83.2% in assay [3]; 122% in [4]; 62.5% in assay [5]; 92.9% in assay [6]. For the same compound, the growth is 93.5% in assay [7]; 68.2% in [8]; 72.5% in assay [9]; 22.1% in assay [10]; 16% in assay [11]; 68.8% in assay [12]. Besides, the growth was 3.5% (active) in [13]; -24.9% (active) in assay [14]; 26.6% in assay [15]; 13.6% in [16]; 8.37% (active) in assay [17].
As for `COc1cc(/C=C/C(=O)c2nnn(-c3ccc(Cl)cc3)c2C)cc(OC)c1OC`, the growth is 5.48% (active) in assay [1]; -7.65% (active) in assay [2]; 31.8% in assay [3]; 47.8% in [4]; 34.7% in [5]; 59.4% in assay [6]. Besides, the growth in [7] was 59.3%; in assay [8], 22.9%; in assay [9], 8.27% (active); in [10], 43.2%; in assay [11], 36.8%; in assay [12], 2.83% (active). Moreover, the growth in assay [13] was 8.67% (active); in assay [14], 26.2%; in assay [15], 23.1%; in assay [16], 20.8%; in assay [17] it was -20.7% (active).
Turning to `CCOC(=O)C1=C(N)N(c2ccccc2)C2=C(C(=O)CC(C)(C)C2)C1c1ccc(Cl)cc1Cl` (stereo not drawn), the growth in assay [1] is 10.1%; in assay [2] it was 7.77% (active); in assay [3] it was 36.7%; in assay [4] it was 56.9%; in [5] it was 25.3%; in [6], 34.5%. The growth in [7] is 59.4%; in assay [8] it was 33.3%; in [9], 23.6%; in [10] it was 20.9%; in [11] it was 33.4%; in assay [12], 29.5%. For the same compound, the growth in assay [13] was 9.22% (active); in assay [14], 13.6%; in assay [15], 37.5%; in assay [16], 18.7%; in assay [17], 3.8% (active).
With `CC(C)c1ccc2c(N)c(C(=O)Nc3cccc(C(F)(F)F)c3)sc2n1`, the growth in assay [1] was 40.4%; in [2] it was 32.1%; in assay [3] it was 90.7%; in assay [4] it was 85%; in assay [5], 78.1%; in assay [6] it was 87.2%. In addition, the growth in [7] is 108%; in assay [8], 94.1%; in [9], 71.7%; in assay [10] it was 51.8%; in [11] it was 112%; in [12], 82.5%. Moreover, the growth in [13] is 70.3%; in [14] it was 81.4%; in assay [15], 73.1%; in [16], 43.2%; in assay [17] it was 13.2%.
`CN1CCc2c(sc3ncnc(N/N=C/c4ccc(Cl)cc4Cl)c23)C1`: the growth was -16.5% (active) in [1]; -9.12% (active) in assay [2]; 6.87% (active) in assay [3]; -18.6% (active) in [4]; -40.6% (active) in [5]; 0.686% (active) in [6]. Moreover, the growth in [7] is 30.4%; in [8], -56.5% (active); in assay [9], 8.35% (active); in assay [10], 76.9%; in assay [11], -40.2% (active); in assay [12] it was -23.7% (active). The growth in assay [13] was 3.77% (active); in assay [14] it was -64.1% (active); in [15] it was 24.1%; in [16], 24.8%; in assay [17] it was -67.5% (active).
In the case of `COc1ccc2nc(Nc3cccc(NC(=O)c4ccc(CN5CCCN(C)CC5)c(C(F)(F)F)c4)c3)ccc2c1`, the growth in [1] is 4.09% (active); in assay [2], -31.7% (active); in assay [3] it was 2.26% (active); in assay [4] it was -84.5% (active); in [5], -94.4% (active); in assay [6], -62.4% (active). For the same compound, the growth in assay [7] is -56.4% (active); in assay [8], -48.8% (active); in assay [9], -43.1% (active); in assay [10], -44.6% (active); in assay [11], -61.4% (active); in assay [12], -42.8% (active). Also, the growth is -62.8% (active) in [13]; -47.1% (active) in [14]; -62.6% (active) in [15]; -47.5% (active) in assay [16]; -71.1% (active) in [17].
